Laboratory results taken from PMC7862700, “An all-to-all approach to the identification of sequence-specific readers for epigenetic DNA modifications on cytosine”.

Legend:
Assay in all cases: DAPPL (digital affinity profiling via proximity ligation, sequencing); 10 mM Tris-HCl pH 7.5, 50 mM NaCl, 1 mM DTT, 4% glycerol, room temperature, 30 min; GST-TFs on glutathione beads, 16-mer random dsDNA library, 0.1% formaldehyde crosslink after washing; high values mean tight binding
Details in all cases: protein: recombinant; tags: N-terminal GST; dsDNA, one strand shown
ELK1 = biological target: T1, ELK1 (Homo sapiens, UniProt P19419 1-428)
T1 sequence: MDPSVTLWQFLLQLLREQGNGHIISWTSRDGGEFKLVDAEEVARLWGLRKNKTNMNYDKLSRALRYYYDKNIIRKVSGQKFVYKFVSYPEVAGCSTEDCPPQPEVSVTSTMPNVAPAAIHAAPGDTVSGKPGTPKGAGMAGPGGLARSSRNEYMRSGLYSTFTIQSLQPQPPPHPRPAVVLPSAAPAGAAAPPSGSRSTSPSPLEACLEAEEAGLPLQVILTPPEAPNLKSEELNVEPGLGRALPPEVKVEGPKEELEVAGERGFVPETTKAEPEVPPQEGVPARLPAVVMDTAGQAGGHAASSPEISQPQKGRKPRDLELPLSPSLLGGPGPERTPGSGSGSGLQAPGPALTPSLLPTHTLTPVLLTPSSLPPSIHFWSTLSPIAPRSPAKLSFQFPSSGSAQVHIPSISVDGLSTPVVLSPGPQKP
Procedure, shortened: (§1)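 A tag-only sample was pooled with DNA-barcoded human transcription factors that had been expressed in yeast as GST fusions and captured on glutathione beads. The pools were incubated for 30 min at room temperature with 200 nmole of a random double-stranded 16-mer DNA library in Tris/NaCl/DTT/glycerol buffer, then washed, crosslinked with 0.1% formaldehyde, proximity-ligated (BsaI/T4 ligase, 1 h, 37 °C), PCR-amplified and sequenced on an Illumina NextSeq500. Binding signal is each hexamer's read frequency for a factor divided by its frequency for the tag-only sample.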

GABPA = biological target: T2, GABPA (Homo sapiens, UniProt Q06546 1-454)
T2 sequence: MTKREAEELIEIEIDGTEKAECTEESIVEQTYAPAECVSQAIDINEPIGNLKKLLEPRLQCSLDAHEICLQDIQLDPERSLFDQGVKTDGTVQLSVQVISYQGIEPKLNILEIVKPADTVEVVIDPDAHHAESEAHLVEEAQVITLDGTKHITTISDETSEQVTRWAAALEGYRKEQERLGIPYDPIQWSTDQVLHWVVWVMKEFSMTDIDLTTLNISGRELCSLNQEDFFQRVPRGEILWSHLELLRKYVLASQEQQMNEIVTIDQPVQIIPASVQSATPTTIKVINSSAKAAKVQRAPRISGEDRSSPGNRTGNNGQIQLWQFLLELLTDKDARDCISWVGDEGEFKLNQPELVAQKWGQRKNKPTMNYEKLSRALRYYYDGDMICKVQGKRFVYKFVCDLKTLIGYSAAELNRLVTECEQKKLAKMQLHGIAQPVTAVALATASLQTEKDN
Procedure, shortened: as §1

ERG = biological target: T3, ERG (Homo sapiens, UniProt P11308 1-479)
T3 sequence: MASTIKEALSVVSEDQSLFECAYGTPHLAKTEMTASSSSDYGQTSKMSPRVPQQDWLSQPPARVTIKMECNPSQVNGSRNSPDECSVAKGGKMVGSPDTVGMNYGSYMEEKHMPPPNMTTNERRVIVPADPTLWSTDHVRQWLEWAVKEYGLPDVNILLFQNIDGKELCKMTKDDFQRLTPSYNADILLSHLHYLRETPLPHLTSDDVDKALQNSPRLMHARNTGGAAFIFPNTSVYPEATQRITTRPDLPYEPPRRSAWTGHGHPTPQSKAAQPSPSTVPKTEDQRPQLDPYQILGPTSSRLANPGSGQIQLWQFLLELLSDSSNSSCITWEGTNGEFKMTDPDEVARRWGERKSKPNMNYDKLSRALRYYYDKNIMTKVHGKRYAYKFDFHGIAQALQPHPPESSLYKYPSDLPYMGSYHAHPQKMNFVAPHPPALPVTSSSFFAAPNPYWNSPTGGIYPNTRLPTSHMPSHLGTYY
Procedure, shortened: as §1

ELF1 = ELF1 (Homo sapiens, UniProt P32519 1-619)
Sequence of ELF1 (P32519 whole entry): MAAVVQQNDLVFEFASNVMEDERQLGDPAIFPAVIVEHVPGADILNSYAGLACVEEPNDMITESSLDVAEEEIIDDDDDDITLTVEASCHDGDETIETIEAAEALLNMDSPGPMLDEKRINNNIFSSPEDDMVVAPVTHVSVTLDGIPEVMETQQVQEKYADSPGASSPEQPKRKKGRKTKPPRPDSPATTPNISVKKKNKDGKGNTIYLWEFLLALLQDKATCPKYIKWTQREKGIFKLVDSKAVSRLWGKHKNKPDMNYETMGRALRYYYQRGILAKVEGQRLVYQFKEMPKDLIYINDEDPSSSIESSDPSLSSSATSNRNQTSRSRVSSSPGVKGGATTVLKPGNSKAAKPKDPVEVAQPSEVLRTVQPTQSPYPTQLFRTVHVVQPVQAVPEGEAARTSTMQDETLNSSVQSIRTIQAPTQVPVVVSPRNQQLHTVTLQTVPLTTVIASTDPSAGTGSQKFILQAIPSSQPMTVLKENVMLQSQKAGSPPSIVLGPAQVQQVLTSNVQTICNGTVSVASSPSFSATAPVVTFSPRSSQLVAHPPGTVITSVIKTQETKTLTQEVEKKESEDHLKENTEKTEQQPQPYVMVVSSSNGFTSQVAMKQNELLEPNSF
Procedure, shortened: as §1

EHF = biological target: T4, EHF (Homo sapiens, UniProt Q9NZC4 1-300)
T4 sequence: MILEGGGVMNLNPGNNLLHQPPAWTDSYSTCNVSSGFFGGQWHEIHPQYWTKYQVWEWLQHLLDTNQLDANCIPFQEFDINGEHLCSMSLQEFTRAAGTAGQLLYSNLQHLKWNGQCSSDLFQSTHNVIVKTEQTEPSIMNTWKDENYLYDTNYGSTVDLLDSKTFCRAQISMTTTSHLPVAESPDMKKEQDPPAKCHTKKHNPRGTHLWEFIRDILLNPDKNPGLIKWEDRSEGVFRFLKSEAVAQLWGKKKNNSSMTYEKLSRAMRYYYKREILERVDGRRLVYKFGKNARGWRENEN
Procedure, shortened: as §1

SPIB = SPIB (Homo sapiens, UniProt Q01892 1-262)
Sequence of SPIB (Q01892 whole entry): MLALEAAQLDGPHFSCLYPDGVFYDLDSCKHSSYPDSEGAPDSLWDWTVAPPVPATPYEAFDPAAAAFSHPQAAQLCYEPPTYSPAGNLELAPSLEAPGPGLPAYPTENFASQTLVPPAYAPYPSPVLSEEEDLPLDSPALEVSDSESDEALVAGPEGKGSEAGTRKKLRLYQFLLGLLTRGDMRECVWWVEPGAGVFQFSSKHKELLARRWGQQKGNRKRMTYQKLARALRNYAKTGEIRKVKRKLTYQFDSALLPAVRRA
Procedure, shortened: as §1

ETV5 = ETV5 (Homo sapiens, UniProt P41161 1-510)
Sequence of ETV5 (P41161 whole entry): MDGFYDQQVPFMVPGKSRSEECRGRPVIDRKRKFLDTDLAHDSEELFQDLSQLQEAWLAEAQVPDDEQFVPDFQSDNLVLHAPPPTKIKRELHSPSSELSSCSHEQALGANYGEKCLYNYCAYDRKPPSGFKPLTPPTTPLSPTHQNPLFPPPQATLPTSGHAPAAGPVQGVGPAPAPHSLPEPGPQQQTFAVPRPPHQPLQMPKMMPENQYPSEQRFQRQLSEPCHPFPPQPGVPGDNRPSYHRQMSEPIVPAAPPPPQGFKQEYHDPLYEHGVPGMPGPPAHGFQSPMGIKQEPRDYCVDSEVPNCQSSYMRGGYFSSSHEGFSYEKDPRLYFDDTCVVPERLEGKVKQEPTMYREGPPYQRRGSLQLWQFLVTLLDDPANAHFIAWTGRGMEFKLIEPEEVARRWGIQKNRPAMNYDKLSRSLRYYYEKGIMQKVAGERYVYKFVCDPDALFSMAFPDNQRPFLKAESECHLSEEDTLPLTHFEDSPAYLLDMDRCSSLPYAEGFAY
Procedure, shortened: as §1

ELF4 = ELF4 (Homo sapiens, UniProt Q99607 1-663)
Sequence of ELF4 (Q99607 whole entry): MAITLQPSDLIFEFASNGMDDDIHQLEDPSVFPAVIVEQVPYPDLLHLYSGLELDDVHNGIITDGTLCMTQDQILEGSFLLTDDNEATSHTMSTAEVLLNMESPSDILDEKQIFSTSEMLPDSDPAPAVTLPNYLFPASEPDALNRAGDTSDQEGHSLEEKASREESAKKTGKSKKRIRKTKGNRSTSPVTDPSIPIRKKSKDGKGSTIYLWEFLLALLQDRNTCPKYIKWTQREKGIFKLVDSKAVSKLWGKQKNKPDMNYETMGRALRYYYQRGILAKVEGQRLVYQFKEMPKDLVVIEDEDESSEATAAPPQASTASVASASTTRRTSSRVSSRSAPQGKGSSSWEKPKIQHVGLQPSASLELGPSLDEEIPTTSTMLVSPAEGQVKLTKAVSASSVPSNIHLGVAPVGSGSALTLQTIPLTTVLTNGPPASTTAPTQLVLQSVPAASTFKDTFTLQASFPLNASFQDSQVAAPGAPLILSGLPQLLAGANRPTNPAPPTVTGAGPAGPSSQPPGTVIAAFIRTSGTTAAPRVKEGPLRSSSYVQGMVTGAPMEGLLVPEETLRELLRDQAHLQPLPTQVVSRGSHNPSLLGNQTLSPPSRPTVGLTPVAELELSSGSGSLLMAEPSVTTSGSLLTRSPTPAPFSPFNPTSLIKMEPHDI
Procedure, shortened: as §1

ELK4 = biological target: T5, ELK4 (Homo sapiens, UniProt P28324-2 1-405)
T5 sequence: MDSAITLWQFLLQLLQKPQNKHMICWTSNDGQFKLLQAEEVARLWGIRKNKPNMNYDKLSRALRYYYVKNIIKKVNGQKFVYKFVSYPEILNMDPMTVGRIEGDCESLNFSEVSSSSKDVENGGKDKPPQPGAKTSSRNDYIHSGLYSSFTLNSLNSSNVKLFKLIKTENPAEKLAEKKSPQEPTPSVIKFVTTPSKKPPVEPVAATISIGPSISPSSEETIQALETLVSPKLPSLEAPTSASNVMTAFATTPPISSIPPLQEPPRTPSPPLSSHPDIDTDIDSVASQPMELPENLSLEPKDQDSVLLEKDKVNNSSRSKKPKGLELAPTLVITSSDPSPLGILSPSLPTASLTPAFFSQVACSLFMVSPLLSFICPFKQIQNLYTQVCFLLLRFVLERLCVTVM
Procedure, shortened: as §1

ETV2 = biological target: T6, ETV2 (Homo sapiens, UniProt O00321 1-342)
T6 sequence: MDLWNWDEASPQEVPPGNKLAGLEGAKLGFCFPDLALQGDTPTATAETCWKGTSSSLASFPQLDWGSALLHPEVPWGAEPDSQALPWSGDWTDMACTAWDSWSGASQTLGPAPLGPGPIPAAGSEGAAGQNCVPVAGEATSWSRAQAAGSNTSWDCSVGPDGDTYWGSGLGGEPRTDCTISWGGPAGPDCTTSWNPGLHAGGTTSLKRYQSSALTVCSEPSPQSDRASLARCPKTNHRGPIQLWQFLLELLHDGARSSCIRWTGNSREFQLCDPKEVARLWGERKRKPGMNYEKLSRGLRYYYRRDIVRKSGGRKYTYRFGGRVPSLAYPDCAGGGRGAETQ
Procedure, shortened: as §1

ETV1 = ETV1 (Homo sapiens, UniProt P50549 1-477)
Sequence of ETV1 (P50549 whole entry): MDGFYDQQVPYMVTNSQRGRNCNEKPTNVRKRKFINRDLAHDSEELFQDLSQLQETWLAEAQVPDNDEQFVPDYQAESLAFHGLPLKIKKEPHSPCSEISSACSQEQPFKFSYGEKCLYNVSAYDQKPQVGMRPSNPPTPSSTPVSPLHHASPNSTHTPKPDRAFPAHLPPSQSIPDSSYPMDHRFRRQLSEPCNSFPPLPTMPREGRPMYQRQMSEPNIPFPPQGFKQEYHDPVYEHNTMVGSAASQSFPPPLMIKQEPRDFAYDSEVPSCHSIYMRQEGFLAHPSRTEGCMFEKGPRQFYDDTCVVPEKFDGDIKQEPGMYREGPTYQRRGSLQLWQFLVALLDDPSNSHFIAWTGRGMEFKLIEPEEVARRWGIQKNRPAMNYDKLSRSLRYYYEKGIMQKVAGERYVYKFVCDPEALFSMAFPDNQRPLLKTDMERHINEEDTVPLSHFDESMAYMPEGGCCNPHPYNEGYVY
Procedure, shortened: as §1

ETV3L = biological target: T7, ETV3L (Homo sapiens, UniProt Q6ZN32 1-361)
T7 sequence: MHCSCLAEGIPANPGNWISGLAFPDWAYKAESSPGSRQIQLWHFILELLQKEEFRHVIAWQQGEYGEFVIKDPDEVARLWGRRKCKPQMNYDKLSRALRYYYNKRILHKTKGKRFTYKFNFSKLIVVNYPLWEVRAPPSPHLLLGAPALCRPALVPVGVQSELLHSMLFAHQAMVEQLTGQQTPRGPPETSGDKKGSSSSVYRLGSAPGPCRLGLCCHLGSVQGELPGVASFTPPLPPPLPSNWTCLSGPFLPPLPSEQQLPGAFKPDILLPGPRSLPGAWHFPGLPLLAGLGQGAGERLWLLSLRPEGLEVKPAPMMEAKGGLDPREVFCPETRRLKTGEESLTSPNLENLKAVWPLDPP
Procedure, shortened: as §1

ETS2 = biological target: T8, ETS2 (Homo sapiens, UniProt P15036 1-469)
T8 sequence: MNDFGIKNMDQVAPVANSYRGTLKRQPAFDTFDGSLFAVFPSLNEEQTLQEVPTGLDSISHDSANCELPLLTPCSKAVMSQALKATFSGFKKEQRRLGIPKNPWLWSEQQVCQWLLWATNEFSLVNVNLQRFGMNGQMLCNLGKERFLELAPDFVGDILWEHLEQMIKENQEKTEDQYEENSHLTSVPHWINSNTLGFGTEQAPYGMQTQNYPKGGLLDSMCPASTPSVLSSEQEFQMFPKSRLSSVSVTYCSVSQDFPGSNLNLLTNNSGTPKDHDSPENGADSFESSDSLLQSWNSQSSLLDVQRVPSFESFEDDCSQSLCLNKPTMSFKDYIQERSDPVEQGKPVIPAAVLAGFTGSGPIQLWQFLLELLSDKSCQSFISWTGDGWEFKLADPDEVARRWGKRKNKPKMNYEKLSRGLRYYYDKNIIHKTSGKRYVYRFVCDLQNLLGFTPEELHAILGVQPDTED
Procedure, shortened: as §1

SPDEF = biological target: T9, SPDEF (Homo sapiens, UniProt O95238 1-335)
T9 sequence: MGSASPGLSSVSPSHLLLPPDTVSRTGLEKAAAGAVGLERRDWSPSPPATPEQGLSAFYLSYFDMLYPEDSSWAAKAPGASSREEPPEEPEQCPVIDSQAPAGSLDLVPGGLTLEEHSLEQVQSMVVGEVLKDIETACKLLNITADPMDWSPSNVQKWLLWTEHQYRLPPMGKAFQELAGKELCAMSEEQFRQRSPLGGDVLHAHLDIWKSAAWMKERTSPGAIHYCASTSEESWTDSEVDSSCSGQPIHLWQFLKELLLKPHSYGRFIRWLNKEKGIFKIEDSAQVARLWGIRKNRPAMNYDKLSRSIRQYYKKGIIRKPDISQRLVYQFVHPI
Procedure, shortened: as §1

ETV7 = biological target: T10, ETV7 (Homo sapiens, UniProt Q9Y603 1-341)
T10 sequence: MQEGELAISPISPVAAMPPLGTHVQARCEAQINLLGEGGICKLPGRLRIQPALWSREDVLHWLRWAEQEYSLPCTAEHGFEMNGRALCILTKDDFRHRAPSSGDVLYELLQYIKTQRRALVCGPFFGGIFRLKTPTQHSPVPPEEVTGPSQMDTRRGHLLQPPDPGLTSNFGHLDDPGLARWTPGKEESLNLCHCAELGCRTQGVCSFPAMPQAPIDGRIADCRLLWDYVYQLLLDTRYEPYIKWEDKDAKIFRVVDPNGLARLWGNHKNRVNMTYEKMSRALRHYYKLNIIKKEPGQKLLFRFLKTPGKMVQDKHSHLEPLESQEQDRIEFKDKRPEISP
Procedure, shortened: as §1

ETV3 = biological target: T11, ETV3 (Homo sapiens, UniProt P41162-2 1-143)
T11 sequence: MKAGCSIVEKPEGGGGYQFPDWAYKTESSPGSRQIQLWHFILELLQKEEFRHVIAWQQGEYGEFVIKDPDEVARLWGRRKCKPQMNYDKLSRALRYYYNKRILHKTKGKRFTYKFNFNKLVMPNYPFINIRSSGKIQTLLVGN
Procedure, shortened: as §1

ETV6 = ETV6 (Homo sapiens, UniProt P41212 1-452)
Sequence of ETV6 (P41212 whole entry): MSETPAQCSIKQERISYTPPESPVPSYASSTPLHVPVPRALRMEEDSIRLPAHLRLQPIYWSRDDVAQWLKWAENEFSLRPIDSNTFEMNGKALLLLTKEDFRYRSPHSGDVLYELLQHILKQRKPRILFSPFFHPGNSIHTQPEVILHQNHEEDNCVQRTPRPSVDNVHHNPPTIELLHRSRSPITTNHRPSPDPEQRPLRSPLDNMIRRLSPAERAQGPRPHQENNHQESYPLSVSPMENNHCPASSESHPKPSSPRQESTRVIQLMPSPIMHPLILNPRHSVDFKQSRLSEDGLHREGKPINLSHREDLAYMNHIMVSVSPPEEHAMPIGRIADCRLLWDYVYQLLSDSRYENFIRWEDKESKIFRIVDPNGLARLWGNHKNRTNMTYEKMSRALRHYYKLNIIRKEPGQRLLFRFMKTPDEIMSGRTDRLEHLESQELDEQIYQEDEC
Procedure, shortened: as §1

CTGGGC
binding signal (ELK1): 1.08 fold enrichment (6-mer frequency, TF over GST control) | binding signal (GABPA): 1.09 fold enrichment (6-mer frequency, TF over GST control) | binding signal (ERG): 1.04 fold enrichment (6-mer frequency, TF over GST control) | binding signal (ELF1): 1.24 fold enrichment (6-mer frequency, TF over GST control) | binding signal (EHF): 1.01 fold enrichment (6-mer frequency, TF over GST control) | binding signal (SPIB): 1.03 fold enrichment (6-mer frequency, TF over GST control) | binding signal (ETV5): 1.04 fold enrichment (6-mer frequency, TF over GST control) | binding signal (ELF4): 1.07 fold enrichment (6-mer frequency, TF over GST control) | binding signal (ELK4): 1.11 fold enrichment (6-mer frequency, TF over GST control) | binding signal (ETV2): 1.13 fold enrichment (6-mer frequency, TF over GST control) | binding signal (ETV1): 1 fold enrichment (6-mer frequency, TF over GST control) | binding signal (ETV3L): 1.12 fold enrichment (6-mer frequency, TF over GST control) | binding signal (ETS2): 1.03 fold enrichment (6-mer frequency, TF over GST control) | binding signal (SPDEF): 1 fold enrichment (6-mer frequency, TF over GST control) | binding signal (ETV7): 1.24 fold enrichment (6-mer frequency, TF over GST control) | binding signal (ETV3): 1.03 fold enrichment (6-mer frequency, TF over GST control) | binding signal (ETV6): 1.03 fold enrichment (6-mer frequency, TF over GST control)
